# Assay outcomes (PubChem BioAssay)
# Mac1 fbg enh – enhancers of human CD11b/CD18 binding to fibrinogen; K562 CD11b/CD18 adhesion to fibrinogen, ATPlite luminescence; P05107+P11215; AID 1499; activation, % at 10 µM; 0.07% of 93,000 active;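 active = 10 µM primary screen giving 50% or more activity, confirmed by 40% or more on retest at that dose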
# Mac1 fbg inh – CD11b/CD18-fibrinogen binding inhibition; K562 CD11b/CD18 adhesion to fibrinogen, ATPlite luminescence; Mn2+ added to activate the integrin; inhibition, % at 10 µM; 0.54% of 93,000 active; AID 1497;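 active = primary inhibition of 50% or more at 10 µM, then 40% or more on retest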
# FAK blocker – blocks human focal adhesion kinase activity; inhibition, %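 (tested at 7 µM)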; biochemical FAK kinase activity assay; 0.84% of 97,000 active; Q05397; in the data active = inhibition above about 19%;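 note: 0% = DMSO and 100% = reference compound high control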
# ERa coact pot – ER-alpha (human) coactivator binding potentiation | P03372 | TR-FRET ERalpha-LBD/SRC-Cy5 coactivator binding, 2 h; 100 = basal binding, no effect | coactivator binding (% of control), % at 25.6 µM | 1.3% of 86,000 active | AID 639; in the data active = activity above about 200%;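 note: binding measured in presence of low estradiol as agonist stimulus; 0% = peptide alone without receptor and 100% = receptor with peptide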
# ERa SRC1 inh – ER-alpha (human) coactivator binding inhibition; inhibition, % at 25.6 µM; TR-FRET ER-alpha LBD / SRC-1 peptide, estradiol-bound; AID 629; 1.7% of 86,000 active; in the data active = inhibition above about 50%;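 note: 0% = receptor plus peptide control and 100% = peptide only without receptor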
# ERb coact inh – ER-beta (human) coactivator binding inhibition; Q92731; TR-FRET ER-beta LBD / SRC1-Cy5 peptide binding; receptor agonist-loaded with 1 µM estradiol; inhibition, % at 25.6 µM; 1.3% of 86,000 active;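 active = compounds whose percent inhibition of the receptor-coactivator binding signal exceeds about 50% in the single-dose screen, limit read from the data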;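 note: 0% = receptor plus peptide wells without compound and 100% = peptide-only wells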
# Target sequence (Q92731 whole entry, looked up, the tested form may be a part): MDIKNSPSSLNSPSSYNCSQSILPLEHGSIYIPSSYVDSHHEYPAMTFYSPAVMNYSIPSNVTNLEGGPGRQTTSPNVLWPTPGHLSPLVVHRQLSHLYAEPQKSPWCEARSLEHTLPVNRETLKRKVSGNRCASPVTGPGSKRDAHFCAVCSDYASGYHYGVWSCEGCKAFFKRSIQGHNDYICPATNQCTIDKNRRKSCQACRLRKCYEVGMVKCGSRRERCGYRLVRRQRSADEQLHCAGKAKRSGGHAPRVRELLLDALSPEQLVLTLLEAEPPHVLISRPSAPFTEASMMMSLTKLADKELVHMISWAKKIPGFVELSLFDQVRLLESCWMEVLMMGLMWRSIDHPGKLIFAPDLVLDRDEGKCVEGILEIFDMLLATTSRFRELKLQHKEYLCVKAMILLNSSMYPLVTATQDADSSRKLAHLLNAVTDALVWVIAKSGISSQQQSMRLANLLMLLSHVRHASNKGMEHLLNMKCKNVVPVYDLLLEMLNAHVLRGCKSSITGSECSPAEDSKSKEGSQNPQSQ
# An asterisk follows results filed as active; x = not tested or not shown; [ ] = dose if it differs, or a comment. Shown are actives, neighbours in structure and some others; about 3.5% of the full set was active somewhere.
SMILES,Mac1 fbg enh,Mac1 fbg inh,FAK blocker,ERa coact pot,ERa SRC1 inh,ERb coact inh
COc1ccc(-c2cn[nH]c2N)cc1,-5,-5,6,103,-10,-6
COC(=O)c1oc2nc(C)cc(C)c2c1N,-6,-7,11,129,57*[fluorescence artefact?],-7
Cc1ccc(-n2nnc3c(=O)n(Cc4cc(C)ccc4C)cnc32)cc1,x,x,22*,86,3,9
CCCCOC(=O)Cn1c2ccc(OC)cc2c2nc3ccccc3nc21,0,14,13,227*[fluorescence artefact?],53*[fluorescence artefact?],21
COc1cccc(-n2nnc3c(=O)n(Cc4ccc(Br)cc4)cnc32)c1,-1,2,17,354*[fluorescence artefact?],52*[fluorescence artefact?],34
COc1ccccc1C(=O)Nc1c2c(nn1-c1cccc(C)c1C)CS(=O)(=O)C2,-2,0,8,410*[fluorescence artefact?],32,-6
CSc1ccc(S(=O)(=O)Nc2c(C)cccc2C)cc1,-6,-13,7,41,55*,30
Cc1cc(NS(=O)(=O)c2ccc(Nc3nc(-c4sc(N)nc4C)cs3)cc2)no1,-8,-10,3,55,22,56*[fluorescence artefact?]
O=C(Cn1c2ccccc2c(=O)c2ccccc21)N/N=C/c1ccc(N2CCCC2)c([N+](=O)[O-])c1,87,1,x,x,x,x
O=C(CCC(=O)Nc1nnc(C2CCCCC2)s1)NCC1CCCO1 (stereo not given),1,-5,0,203*[fluorescence artefact?],63*,61*
COC(=O)CC(=O)CSc1nc2c(cc1C#N)CCCCC2,-5,-11,1,107,-4,2
CCOc1cc(N2CCOCC2)c(OCC)cc1NC(=O)COc1ncnc2ccc(Br)cc12,-1,-9,-1,77,54*[fluorescence artefact?],27
Cc1cc(NC(=O)CSc2nc3c(sc4ccccc43)c(=O)n2CCc2ccccc2)n[nH]1,2,-10,1,131,50*[fluorescence artefact?],37
CC1CCN(CCCNC(=O)c2coc3nc4ccccc4nc23)CC1,-2,-19,3,114,-12,-9
COC(=O)c1ccsc1NC(=O)CSc1nnnn1-c1ccccc1SC,10,-37,3,263*[fluorescence artefact?],-19,-9
COc1ccc(N2C(=O)NC3CC2(C)Oc2ccccc23)cc1OC (stereo not given),x,x,-1,97,1,1
COc1ccc(-c2cn3c4c(sc3n2)CCCC4)cc1,-4,55*,1,99,-3,2
O=C(C1CCN(Cc2cc(Cl)ccc2O)CC1)N1CCN(Cc2ccccc2)CC1,x,x,-1,137,2,9
O=C(Nc1cc(Oc2ccccc2)cc([N+](=O)[O-])c1)C12CC3CC(C1)CC(n1cnc(Cl)n1)(C3)C2,x,x,1,x,x,x
CCC1(C)Cc2c(sc3c2c2ncnn2c2nnc(SCC(=O)NCc4ccco4)n32)CO1 (stereo not given),-4,-2,x,97,11,15
N/C(=N/O)c1nc(N2CCCC2)nc(N(c2ccccc2)c2ccccc2)n1,1,-50,4,98,-9,-6
Cc1c(Br)c(C(F)(F)F)nn1CC(=O)NCCN1CCOCC1,x,x,10,95,-3,1
CCCN(CCC)CCCNC(=O)CC1Nc2ccccc2NC1=O (stereo not given),5,3,10,123,-2,5
Cc1conc1NC(c1cccs1)c1ccc2cccnc2c1O (stereo not given),-3,4,-2,66,57*[fluorescence artefact?],46
O=C(O)CCCC(=O)N1CCN(c2cccc(Cl)c2)CC1,-2,-16,-1,331*[fluorescence artefact?],-10,-1
SMILES,Mac1 fbg enh,Mac1 fbg inh,FAK blocker,ERa coact pot,ERa SRC1 inh,ERb coact inh
Cc1cc2cc3c(cc2nc1SCC(=O)N1c2ccccc2CC1C)OCO3 (stereo not given),x,x,1,162,51*[fluorescence artefact?],48
COc1ccc(S(=O)(=O)N2CCSC2c2ccc(N)cc2)cc1 (stereo not given),0,-24,0,135,-8,-11
CCSc1nnc(Cc2cc(=O)[nH]c(=O)[nH]2)n1-c1cc(C)ccc1C,1,9,2,131,2,70*
O=C(Nc1cccc(C(F)(F)F)c1)c1cc2ncc(Br)cn2n1,7,6,1,124,45,47
O=C(CS(=O)c1ccc(C(F)(F)F)cc1[N+](=O)[O-])Oc1ccc(Cl)cc1 (stereo not given),-4,-2,3,86,-4,10
COCCCn1c2nc3ccccc3nc2c2c(=O)n(-c3ccccc3OC)c(C)nc21,x,x,x,319*,12,5
Brc1cc(Br)c2nc(-c3cccs3)ccc2c1,7,10,-4,241*[fluorescence artefact?],0,-5
Cc1cc2oc(=O)cc(COC(=O)c3n[nH]c4ccccc34)c2cc1C,-2,-7,-3,338*,24,21
COc1cc2c(cc1OC)CN(Cc1nc3ccsc3c(=O)[nH]1)CC2,x,x,9,59,53*[fluorescence artefact?],49
O=C(Cn1nc(-c2ccccc2)c2ccccc2c1=O)NCCN1CCOCC1,-2,-17,x,x,x,x
O=C(CC(NCCc1ccccc1)C(=O)O)Nc1ccc(O)cc1 (stereo not given),-2,5,1,103,-4,-1
O=C(Nc1nnc(C2CCCCC2)s1)c1ccc(Br)s1,39,8,0,367*[fluorescence artefact?],11,52*[fluorescence artefact?]
O=C(Nc1ccccc1)c1ccccc1OCC(O)CN1C(=O)c2ccccc2S1(=O)=O (stereo not given),3,8,-1,131,-6,-12
Cc1cc(NC(=O)CS(=O)(=O)c2cn(Cc3ccccc3Cl)c3ccccc23)no1,-2,10,5,660*[fluorescence artefact?],15,14
Cc1nnc(Sc2nc3c(c(=O)n(C)c(=O)n3C)n2Cc2ccccc2Cl)s1,x,x,2,102,64*[fluorescence artefact?],1
CCCOC(=O)C1=C(C)NC2=C(C(=O)CCC2)C1c1cccs1 (stereo not given),0,-2,13,104,0,-17
CCn1c(SCC(=O)Nc2ccc(NC(=O)c3ccco3)c(OC)c2)nc2ccccc2c1=O,-4,25,7,154,65*,43
CCOC(=O)N1CCN(c2cc(=O)n(-c3ccccc3Cl)c(=O)[nH]2)CC1,0,-12,-2,123,0,74*[fluorescence artefact?]
COC(=O)c1ccc(CC(=O)c2ccc(O)cc2O)o1,-2,-5,-10,x,x,x
Cn1c(Cn2c(=O)sc3ccccc32)nnc1SCC(=O)Nc1ccc(Cl)cc1,x,x,x,231*[fluorescence artefact?],-4,-5
O=C(CN1CCC(C(O)(c2ccccc2)c2ccccc2)CC1)Nc1cc(Cl)ccc1Cl,x,x,7,x,x,x
CCC(C)c1ccc(NC(=S)NN2CCOCC2)cc1 (stereo not given),0,-11,x,x,x,x
CC1CCc2c(sc3nc(SCC(=O)NCc4ccco4)nc(N)c23)C1 (stereo not given),1,-10,2,86,13,16
CCC(C)(C)n1nnnc1C(c1cc2ccc(OC)cc2[nH]c1=O)N1CCc2ccccc21 (stereo not given),-2,-8,1,256*,19,6
CCOc1nc(-c2ccc(OC)cc2)ccc1-c1noc(-c2ccncc2)n1,28,23,x,138,76*,38
Cc1cc2nc(-c3cccnc3SCC(=O)NCc3ccco3)[nH]c2cc1C,x,x,8,65,69*[fluorescence artefact?],60*
CCOC(=O)N1CCN(C(=O)C2CCN(S(=O)(=O)CC)CC2)CC1,-2,-1,0,238*[fluorescence artefact?],0,-4
CCOC(=O)c1nn(-c2ccc(Cl)cc2)c2nc(CC)c(C#N)c(=O)n12,x,x,-2,202*,12,3
